Hits are enriched below; roughly 2.5% of the tested compounds scored in any of these assays.
ULK1 inh: human ULK1 kinase inhibition, primary screen; inhibition, % at 5.96 µM; AlphaScreen Atg13 phosphorylation by ULK1, luminescence; O75385; 1.9% of 30,000 active; in the data active means inhibition above about 43%
ASK1 inh: human ASK1 kinase inhibition, primary screen; AlphaScreen MKK6 phosphorylation by ASK1, luminescence; inhibition, % at 7.44 µM; 0.99% of 22,000 active; AID 1159602; in the data active means inhibition above about 35%
Target sequence (Q99683 whole entry, looked up): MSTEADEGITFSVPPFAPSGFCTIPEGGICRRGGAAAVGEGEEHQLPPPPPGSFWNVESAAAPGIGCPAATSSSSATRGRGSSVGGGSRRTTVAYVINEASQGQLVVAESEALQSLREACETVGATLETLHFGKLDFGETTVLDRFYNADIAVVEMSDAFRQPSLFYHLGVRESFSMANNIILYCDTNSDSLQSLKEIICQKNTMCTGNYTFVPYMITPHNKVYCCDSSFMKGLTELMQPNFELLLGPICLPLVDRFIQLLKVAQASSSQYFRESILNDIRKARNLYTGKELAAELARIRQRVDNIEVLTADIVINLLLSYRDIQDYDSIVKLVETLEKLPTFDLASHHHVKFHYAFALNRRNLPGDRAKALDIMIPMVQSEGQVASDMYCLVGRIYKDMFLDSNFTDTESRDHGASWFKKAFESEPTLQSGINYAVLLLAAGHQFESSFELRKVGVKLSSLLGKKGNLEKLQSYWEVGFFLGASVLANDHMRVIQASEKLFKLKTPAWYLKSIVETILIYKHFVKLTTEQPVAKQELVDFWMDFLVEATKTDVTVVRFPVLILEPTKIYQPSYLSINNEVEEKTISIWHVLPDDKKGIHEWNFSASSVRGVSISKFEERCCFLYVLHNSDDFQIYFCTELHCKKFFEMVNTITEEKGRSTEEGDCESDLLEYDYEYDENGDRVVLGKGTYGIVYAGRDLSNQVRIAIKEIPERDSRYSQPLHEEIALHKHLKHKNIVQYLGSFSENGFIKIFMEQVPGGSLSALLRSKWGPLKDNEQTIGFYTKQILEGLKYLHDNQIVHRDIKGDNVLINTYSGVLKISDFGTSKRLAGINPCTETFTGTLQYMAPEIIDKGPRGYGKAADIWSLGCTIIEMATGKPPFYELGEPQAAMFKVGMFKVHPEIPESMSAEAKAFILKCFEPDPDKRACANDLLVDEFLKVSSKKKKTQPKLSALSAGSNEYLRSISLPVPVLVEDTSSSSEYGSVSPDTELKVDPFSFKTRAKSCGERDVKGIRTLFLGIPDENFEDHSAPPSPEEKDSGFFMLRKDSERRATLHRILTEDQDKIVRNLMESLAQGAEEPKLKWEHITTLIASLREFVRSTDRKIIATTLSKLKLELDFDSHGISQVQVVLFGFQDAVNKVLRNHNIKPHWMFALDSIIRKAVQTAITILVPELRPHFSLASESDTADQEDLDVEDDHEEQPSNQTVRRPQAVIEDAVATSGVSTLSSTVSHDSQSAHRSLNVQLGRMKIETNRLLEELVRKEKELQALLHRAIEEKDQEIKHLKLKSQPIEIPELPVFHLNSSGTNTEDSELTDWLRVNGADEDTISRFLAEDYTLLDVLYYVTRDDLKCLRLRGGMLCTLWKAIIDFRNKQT
AlphaScreen intf: AlphaScreen optical interference dose response, ASK1 counter-screen | shares compounds with ASK1 inh | AlphaScreen TruHits beads, signal interference counterscreen | IC50, µM | 20% of 220 active | AID 1159604;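 active means IC50 of 10 µM or lower in the counterscreen; inactive means IC50 above 10 µM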;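 further: loss of AlphaScreen light from TruHits beads alone with no ASK1 enzyme present; potency of signal reduction so a low IC50 flags an assay artifact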
Hits are given with their value; i = inactive; nt = no result shown; ! = a repeat was not active.

SMILES	ULK1 inh	ASK1 inh	AlphaScreen intf
CC(C)n1cnc2c(NC3CCN(Cc4ccccc4)CC3)nc(Nc3cccc(N(C)C)c3)nc21	i	35.8	i
O=C(c1cc(Nc2ccc3[nH]ncc3c2)ccn1)N1CCOCC1	i	i	nt
COc1ccc2c(c1)CC(C(=O)Nc1ccc(-c3cn[nH]c3)cc1OCCOCc1ccccc1)CO2 (stereo unspecified)	i	42.9	i
c1ccc(OCCNc2nc(N3CCc4ccccc4C3)nc3c2ncn3C2CCCCC2)cc1	i	i	nt
c1ccc(CCn2nc(-c3ccnc(Nc4ccc(N5CCOCC5)cc4)c3)cc2Nc2ccccc2)cc1	i	56.2	i
Cc1ncn(-c2ccc(Nc3ncc4cccc(-c5cnn(C)c5)c4n3)cc2)n1	i	i	nt
Nc1c(N=Nc2ccc(-c3ccc(N=Nc4cc(S(=O)(=O)O)c5ccccc5c4N)cc3)cc2)cc(S(=O)(=O)O)c2ccccc12	56	nt	nt
FC(F)(F)c1cnc(Nc2ccccn2)cc1Nc1ccccn1	50.4	i	nt
O=C(Nc1ccccc1)c1ccccc1Nc1ccnc(Nc2ccc(N3CCOCC3)cc2)c1	i	37.1	i
c1ccc(CN2CCC(Nc3nccc(Nc4ccc(N5CCOCC5)cc4)n3)CC2)cc1	i	i	nt
Cc1ccc(-c2cccc3cnc(NC4CCN(C(=O)N5CCCC5)C4)nc23)cn1 (stereo unspecified)	i	i	nt
O=C(Nc1ccc2c(c1)OCO2)c1cccc(N2CCN(c3ccccn3)CC2)n1	i	i	nt
OC(CN1CCC(Nc2ccc3[nH]ncc3c2)CC1)c1ccc(Br)cc1 (stereo unspecified)	i	i	nt
COc1cc(Nc2nc(NCCN(C(C)C)C(C)C)c3ncn(C4CCCCC4)c3n2)cc(OC)c1OC	i	i	nt
N#Cc1cc(-c2ccnc(Nc3ccc4c(c3)OCO4)n2)cc(N2CCOCC2)c1	i	i	nt
COc1ccc(CC(=O)Nc2cc(Nc3ccccc3NC(C)=O)c(C(F)(F)F)cn2)cc1	i	i	nt
COc1cc2nc(Nc3ccccc3)nc(NCCOc3ccccc3)c2cc1OC	i	i	nt
COc1ccc(CCNC(=O)c2ccnc(Nc3cccc(N(C)C)c3)c2)cc1	i	41	i
Cn1cnc(-c2ccccc2Nc2nc(Nc3ccc(N4CCOCC4)cc3)ncc2Cl)n1	i	i	nt
COc1cc2nc(Nc3ccc(N4CCOCC4)cc3)nc(NCc3cccc(C(F)(F)F)c3)c2cc1OC	i	52!	6.2
c1cc(-c2cncc(N3CCOCC3)c2)nc(Nc2ccc(-n3cncn3)cc2)n1	i	i	nt
CC(=O)Nc1ccc(Nc2nc(N3CCN(Cc4ccc5c(c4)OCO5)CC3)nc3c2ncn3-c2ccsc2)cc1	i	i	nt
COc1cc2nc(Nc3ccc(N4CCOCC4)cc3)nc(Nc3ccc(N4CCOCC4)cc3)c2cc1OC	i	64	5.6
Cc1cc(Nc2ccc3c(c2)OCO3)nc(N2CCN(Cc3ccc4c(c3)OCO4)CC2)n1	i	36.5	i
Cn1cc(-c2ccc3cnc(Nc4ccc(-n5cnc(N6CCOCC6)n5)cc4)nc3c2C2CC2)cn1	i	i	nt
SMILES	ULK1 inh	ASK1 inh	AlphaScreen intf
Cc1ccc(-c2ncn(-c3ccc(Nc4cc(-c5cnn(C)c5)c(Cl)cn4)cc3)n2)cn1	i	i	nt
COc1cc(-c2cn[nH]c2)ccc1C(=O)NC(C)Cc1cccs1 (stereo unspecified)	i	i	nt
CCN(CC)C(=O)C1CCCN(c2cc(C(=O)Nc3ccccc3)ccn2)C1 (stereo unspecified)	i	i	nt
Cc1cncc2cccc(N3CCN(C(=O)[C@H](C)O)CC3)c12	i	i	nt
COc1cc2nc(Nc3cccc(N(C)C)c3)nc(NC3CC3)c2cc1OC	i	49	nt
CC(C)n1c(Nc2cccc(N(C)C)c2)nc2c(Nc3ccc(N4CCOCC4)cc3)ncnc21	i	37.4	nt
c1ccc(OCCNc2nc(Nc3ccncc3)nc3c2ncn3-c2ccccc2)cc1	i	i	nt
NC(=O)c1ccccc1Nc1cc(NC(=O)Cc2ccc(F)cc2)ncc1F	i	i	nt
NC(=O)c1ccc(-c2cccc(C(=O)NCc3nc4ccccc4[nH]3)c2)cc1	i	i	nt
CC(=O)c1cccc(-c2nc(NCc3ccccc3)c3ncn(CCN4CCCC4=O)c3n2)c1	i	i	nt
O=C(CCl)Nc1ccc2nsnc2c1	i	nt	nt
COc1cc(NC(=O)c2cccc(-n3cc(NC(=O)Nc4c(C)cccc4Cl)cn3)c2)cc(OC)c1OC	i	40	i
O=C(NC1CC1)c1ccc(-c2nc(NCc3cccc(C(F)(F)F)c3)c3ncn(-c4ccccc4)c3n2)cc1	i	44.7	i
CC(=O)Nc1ccc(Nc2ccnc(-c3ccc(N4CCOCC4)nc3)n2)cc1	i	i	nt
COc1ccc(C)cc1NC(=O)Nc1cnn(-c2cccc(C(=O)Nc3cc(OC)c(OC)c(OC)c3)c2)c1	i	i	nt
CC(C)CNC(=O)c1ccc2c(c1)CC(c1nc3ncc(-c4ccnc(N)n4)cc3[nH]1)CO2 (stereo unspecified)	i	42.3	i
CN(C)CCN(C)c1nc(C2COc3ccccc3O2)nc2ccc(-c3cn[nH]c3)cc12 (stereo unspecified)	i	i	nt
COc1ccc2c(c1)CC(C(=O)Nc1ccc(-c3cn[nH]c3)cc1OCCC(C)C)CO2 (stereo unspecified)	i	i	nt
CCN(CC)c1nc(Nc2cc(OC)c(OC)c(OC)c2)nc(Nc2cnccn2)n1	i	i	nt
COc1ccc2c(c1)CC(C(=O)Nc1ccc(-c3cn[nH]c3C)cc1O)CO2 (stereo unspecified)	i	i	nt
O=C(NCc1cccc(C(F)(F)F)c1)c1csc(N2CCN(Cc3ccc4c(c3)OCO4)CC2)n1	i	i	nt
Cc1ccc(-c2ncn(-c3ccc(Nc4ncc(Cl)c(-c5ccnn5C)n4)cc3)n2)cn1	i	43	i
CN(CCO)c1ccc2c3c(cccc13)C(=O)N(c1cccc(Cl)c1)C2=O	i	nt	nt
COc1cc(Nc2nc(-c3ccc(C(N)=O)cc3)ncc2C)cc(OC)c1OC	54.6	61.3	i
CN1CCN(c2ncn(-c3ccc(Nc4nccc(-c5cc(F)cc(N6CCOCC6)c5)n4)cc3)n2)CC1	i	i	nt
SMILES	ULK1 inh	ASK1 inh	AlphaScreen intf
c1ccc(CNc2nc(N3CCOCC3)nc3c2ncn3-c2ccsc2)cc1	i	i	nt
Cc1ncn(-c2ccc(Nc3ncc4cccc(-c5cncc(C(=O)N6CCOCC6)c5)c4n3)cc2)n1	i	i	nt
COc1ccc(N(CC(=O)NC(C)C)S(=O)(=O)c2ccc(OC)c(OC)c2)cc1	i	nt	nt
COc1cc2nc(Nc3ccccc3)nc(Nc3ccc(N4CCOCC4)cc3)c2cc1OC	i	48	9.5
c1ccc(CN2CCC(Nc3ccnc(Nc4ccc(N5CCOCC5)cc4)n3)CC2)cc1	i	50	i
COc1ccc(CC(=O)Nc2cc(Nc3ccccc3-c3ncco3)c(C(F)(F)F)cn2)cc1	i	i	nt
COc1cc(NC(=O)c2cccc(-n3cc(NC(=O)Nc4ccccc4)cn3)c2)cc(OC)c1OC	i	i	nt
c1cc(-n2cnc3c(Nc4ccc5c(c4)OCO5)nc(N4CCN(Cc5ccc6c(c5)OCO6)CC4)nc32)cs1	i	36.2	i
COc1cc(Nc2cc(Nc3ccccc3C(N)=O)ccn2)ccc1N1CCOCC1	i	i	nt
O=c1[nH]cccc1-c1ccc(Nc2nccc(-c3ccc4nc(C5CC5)[nH]c(=O)c4c3)n2)cc1	70.3	42.9	i
Cc1nn(C)c(C)c1-c1nc2ccc(C(=O)NCc3cccnc3)cc2s1	i	i	nt
c1cc(Cn2ccnc2)cc(Nc2nccc(-c3cncc(N4CCOCC4)c3)n2)c1	79.6	i	nt
